NPC1 prom act – qHTS Assay for NPC1 Promoter Activators | Huh7 NPC1 promoter luciferase reporter, 24 h | Potency, µM (top dose mostly 9.22 µM), without a hit: at the highest dose activation, hits mostly activators | hit rate 2.4% among 320,000 | AID 485313, 2010; further: % of control where 0% means no effect; nearly all actives have a fitted effect of over 60% in size
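Huh7 cells stably carrying NPC1 promoter–luciferase, plated in Opti-MEM with 10% FBS for 2 h, were exposed to compound in DMSO for 24 h at 37 °C; luciferase reagent was added for 10 min and luminescence read.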
FLuc counter – qHTS profiling assay for firefly luciferase inhibitor/activator using purifed enzyme and Km concentrations of substrates (counterscreen for miR-21 project). Luciferin 4-monooxygenase (Photinus pyralis), P08659. purified FLuc, Km substrates, luminescence inhibition. Potency, µM (top dose mostly 57.5 µM), inactives show top-dose activity change, negative = inhibition, usual class: inhibitors. hit rate 6.9% among 360,000. AID 588342, 2011;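 further: plate controls were vehicle for no effect and reference inhibitor for full effect; nearly all actives have a fitted effect of over 55% in size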
Target sequence (P08659 whole entry, looked up): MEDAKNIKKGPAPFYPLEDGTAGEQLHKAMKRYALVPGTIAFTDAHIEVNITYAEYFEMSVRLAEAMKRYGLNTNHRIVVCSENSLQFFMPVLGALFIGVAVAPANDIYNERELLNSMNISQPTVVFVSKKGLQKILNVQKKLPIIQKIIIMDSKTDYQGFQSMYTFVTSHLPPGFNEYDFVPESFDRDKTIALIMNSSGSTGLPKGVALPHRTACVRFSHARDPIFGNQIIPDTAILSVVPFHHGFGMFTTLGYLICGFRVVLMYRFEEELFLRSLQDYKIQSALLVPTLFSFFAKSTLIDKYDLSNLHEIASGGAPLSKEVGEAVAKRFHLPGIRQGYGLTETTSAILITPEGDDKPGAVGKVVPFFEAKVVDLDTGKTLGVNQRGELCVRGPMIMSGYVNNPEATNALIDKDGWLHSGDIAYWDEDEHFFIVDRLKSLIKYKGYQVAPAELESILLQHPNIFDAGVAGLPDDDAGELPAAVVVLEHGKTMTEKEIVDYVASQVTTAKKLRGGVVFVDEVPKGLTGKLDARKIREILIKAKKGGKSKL
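Purified P. pyralis luciferase (10nM final) with 10uM D-luciferin and 10uM ATP (Km levels) in 50mM Tris acetate pH 7.5, 10mM Mg acetate, 0.01% Tween-20, 0.05% BSA; qHTS 6-point titration, ~60 µM downward; luminescence read.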
ELG1 genotox – qHTS screen for small molecules that induce genotoxicity in human embryonic kidney (HEK293T) cells expressing luciferase-tagged ELG1. HEK293T ELG1-luciferase reporter, luminescence, 16 h. Potency, µM (highest dose often 46 µM), without a hit: top-dose activity change, positive = activation, usual class: activators. hit rate 1.3% among 330,000; further: % of control where 0% means no effect; nearly all actives have a fitted effect of over 60% in size
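Screening used a luciferase reporter fused to human ELG1 in HEK293T cells. Luminescence was read on a CCD plate imager after 16 hr exposure and 30 min ONE-Glo incubation.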
SMN2 splice up – qHTS Assay for Enhancers of SMN2 Splice Variant Expression. HEK293 SMN2-luciferase splicing reporter, luminescence, 30-36 h. Potency, µM (series often up to 46.1 µM), for the others: at the top dose activity change, positive = activation, usual class: activators. hit rate 2.8% among 210,000; further: % of control where 0% means no effect; nearly all actives have a fitted effect of over 55% in size
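HEK293 cells carry an SMN2 […]–luciferase reporter in which exon 7 inclusion puts luciferase in frame. Cells were plated 10-12 h before compound addition, then incubated 30-36 h at 37C. ONE-Glo luminescence was read; sodium butyrate at 4.5 mM final served as control.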
Rab9 promoter act – qHTS Assay for Rab9 Promoter Activators; Huh7 Rab9 promoter-luciferase reporter, luminescence, 24 h; Potency, µM (series often up to 9.22 µM), for inactives: top-dose activation, negative = inhibition, actives largely listed as activators; hit rate 2.8% among 320,000; further: % of control where 0% means no effect; nearly all actives have a fitted effect of over 60% in size
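Quantitative HTS format; Huh7 Rab9-luciferase reporter cells (1500/well) receive compound 2 h post-plating, incubate 24 h at 37 °C, then get luciferase reagent for 10 min before luminescence reading.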
The depositor's hits bear a star; u = inconclusive; x = no result given; [ ] = another dose, or the depositor's remark. Shown are actives, neighbours in structure and some others; about 7.5% of the full set was active somewhere. The call rests on the fitted dose curve; in most records, active means well fitted curve in the direction sought with a large enough effect; inconclusive means small, poorly fitted or top-dose-only effect, or another doubt; inactive means no such curve, though single readings can be large; an effect the other way counts as inactive or inconclusive. Potency means the concentration at half of the fitted maximal effect.

SMILES	NPC1 prom act	FLuc counter	ELG1 genotox	SMN2 splice up	Rab9 promoter act
COc1ccccc1-c1coc2cc(OC(=O)/C=C/c3ccccc3)ccc2c1=O	0.2%	0.0%	4.9%	21.8%	1.0%
Cc1cc(NC(=O)c2nn3cccnc3c2Cl)no1	1.78µM*	10.7µM*	u	10µM*	1.41µM*
Cc1c(/C=N/NC(=O)CNc2ccccc2)c2ccccn2c1C(=O)c1ccncc1	1.0%	-13.0%	-6.3%	-13.2%	-1.9%
O=C(Nc1cccc(Br)c1)c1ccc(CSc2ccccc2)cc1	16.8%	12µM*	5.2%	-7.8%	13.9%
Cc1ccc(-n2nc(C)c3c2OC(N)=C(C#N)C3c2ccco2)cc1 (configuration not stated)	2.4%	1.69µM*	8.1%	15.3%	17.3%
O=S(=O)(N(Cc1ccccc1)[C@@H](CO)Cc1ccccc1)N(Cc1ccccc1)[C@@H](CO)Cc1ccccc1	x	x	12.9%	x	x
CCS(=O)(=O)c1ccc(Sc2nncn2C)c([N+](=O)[O-])c1	-0.4%	-0.5%	-1.6%	u	11.3%
CCN(CC)CCNC(=O)c1ccc(NC(=O)c2cn(-c3ccccc3)nc2-c2cccs2)cc1	0.6%	8.49µM*	-11.5%	-113.1%	-2.1%
O=C(Nc1ccccc1O)c1ccc2c(c1)C(=O)N(Cc1ccco1)C2=O	0.9%	-2.8%	-4.5%	x	12.7%
COc1ccc(-c2coc3cc(OC(C)=O)cc(OC(C)=O)c3c2=O)cc1	x	x	x	8.91µM*	x
O=C(Oc1ccc(Cl)cc1)c1ccc2nccnc2c1	-1.5%	3.79µM*	2.7%	1.3%	0.2%
COc1ccc(/C=N/NC(=O)CN2CCCCCCC2)c(C)c1C	-7.0%	1.5%	0.2%	x	2.3%
COc1ccc(NC(=O)c2csc3c2CCCCC3)cc1	x	5.36µM*	x	7.94µM*	x
COc1ccc2oc(=O)c(C(=O)N3CCN(c4ccccc4C)CC3)cc2c1	17.7%	13.5µM*	9.2µM*	14.1µM*	27.2%
Cc1nc(N)sc1-c1csc(Nc2ccccc2)n1	u	10.7µM*	15.6%	11.2µM*	2.82µM*
CCOC(=O)C1CCCN(C(=O)CN2C(=O)/C(=C/c3ccc(OC)cc3)Oc3ccccc32)C1 (configuration not stated)	0.4%	15.1µM*	-15.5%	-50.4%	-1.0%
O=C(Cc1ccc(F)cc1)OCN1C(=O)c2ccccc2C1=O	-0.6%	1.6%	-12.7%	x	15.8%
O=C(Cc1ccccc1)Nc1sc2c(c1C(=O)Nc1ccccc1Cl)CCCCC2	x	-11.5%	x	5.6%	x
Cc1ccsc1C(=O)OCC(=O)NCCNC(=O)COC(=O)c1sccc1C	-1.1%	-0.9%	7.1%	x	-0.7%
Cc1ccc(O)c(NC(=O)c2noc3c2CCCC3)c1	x	8.49µM*	x	11.2µM*	x
COc1cccc(CN(C)Cc2nc3cc(C(F)(F)F)ccc3c(=O)[nH]2)c1	-0.1%	2.5%	-4.4%	x	-4.2%
O=C(Nc1ccccc1Cl)c1sccc1-c1ccccc1	-5.1%	2.4%	0.0%	x	-2.5%
CCCn1c(N)c(C(=O)CSc2nnc(-c3ccoc3C)n2C)c(=O)n(C)c1=O	-2.1%	-0.9%	-0.9%	x	2.7%
Cn1nc(C(=O)Nc2nc3ccc(S(C)(=O)=O)cc3s2)ccc1=O	0.4%	10.7µM*	10.6%	-1.9%	-1.3%
COc1ccc(/C=N/Nc2cc(C)nc3ccc(Br)cc23)cc1	-0.4%	21.3µM*	-6.4%	x	-4.1%[1.84 µM]
SMILES	NPC1 prom act	FLuc counter	ELG1 genotox	SMN2 splice up	Rab9 promoter act
NC(=O)C1CCN(c2nc(-c3ccc4ccccc4c3)cs2)CC1	2µM*	12µM*	5.8%	x	u
Clc1ccc(Nc2ccc(-n3ccnc3)nn2)cc1Cl	0.8%	26.9µM*	-1.4%	-1.9%	4.2%
COc1ccc(S(=O)(=O)N/N=C\c2ccc3c(c2)OCO3)c(OC)c1	-12.3%	-8.7%	1.2%	x	-13.3%
COC(=O)c1sc(-c2ccc(C(C)(C)C)cc2)cc1NC(=O)c1ccccc1C(=O)O	15.4%	10.7µM*	18.3%	x	22.1%
COc1ccc(N=C2NN=C(c3ccc4c(c3)OCCO4)CS2)cc1	-0.4%	u	15.2%	-11.5%	22.9%
Cc1ccc(NS(=O)(=O)c2ccc(-c3ccc(=O)[nH]n3)o2)cc1	-6.1%	-0.5%	5.4%	x	0.7%
Cc1nc2cc(C)c(C)cc2s1	-12.7%	u	1.2%	x	2.5%
COc1ccccc1NC(=O)NC(=O)c1ccccc1	2.51µM*	1.2µM*	u	x	u
CCCCC(=O)Nc1ccc2c(c1)nc(CCNC(=O)c1ccco1)n2C	4.5%	-12.0%	10.6%	x	18.5%
COCCn1c(SCc2nnc(-c3ccccc3)o2)nc2sc3c(c2c1=O)CCC3	0.3%	-2.2%	-0.5%	-6.1%	9.8%
Cc1nc(NC(=O)c2ccc(Cl)cc2)sc1-c1csc(Nc2cccc(F)c2)n1	14.0%	10.7µM*	-3.0%	-9.1%	0.2%
Cc1ccc(-n2ncc3c(SCc4ccccc4)ncnc32)cc1	3.98µM*	10.7µM*	u	11.2µM*	u
NNc1nc2ccc(Cl)cc2s1	u	u	-0.5%	u	u
COc1ccc(-c2cc3cccc(OC)c3oc2=O)cc1	0.447µM*	0.601µM*	u	x	0.501µM*
COc1ccc(CN2CC(C(=O)NCCCN3CCCC(C)C3)CC2=O)cc1 (configuration not stated)	0.0%	-0.7%	-0.2%	x	0.0%
O=C(NC1CCS(=O)(=O)C1)c1cn(-c2ccccc2)nc1-c1ccccc1 (configuration not stated)	-4.9%	15.1µM*	3.9%	-11.0%	-2.8%
CC(=O)c1c(C)[nH]c(C(=O)Nc2cccc(S(=O)(=O)N3CCCC3)c2)c1C	x	x	16.4µM*	x	x
COc1ccc(NC(=O)c2ccc(NC(=O)C3CC3)cc2)cc1	0.1%	3.1%	u	x	21.7%
COc1ccccc1C(=O)NC(=S)N1CCc2ccccc21	0.5%	-19.6%	4.7%	6.0%	-0.3%
CC(=O)c1ccc(OC(=O)/C=C/c2ccccc2)cc1	-2.7%	2.69µM*	1.7%	x	-1.7%
COc1cccc(C(=O)Nc2sc3c(c2C(=O)O)CCCC3)c1	5.2%	21.3µM*	-1.0%	x	11.7%
Cc1ccc2nc(-c3ccc(NS(=O)(=O)c4ccc(F)c(F)c4)cc3)sc2c1	2.82µM*	1.2µM*	u	u	1.58µM*
COCCNC(=S)N/N=C(\C)c1ccccc1OC	6.4%	5.2%	-0.7%	17.7%	-0.9%
COCc1cc(C)nc2sc(C(=O)Nc3ccccc3O)c(N)c12	x	-0.8%	x	-10.7%	x
Cc1cc(C)c2c(N)c(C(=O)NC3CCCC3)sc2n1	7.0%	u	9.7%	11.0%	23.9%
CC(C)c1ccc(N2CCN(C(=O)c3ccccc3NC(=O)/C=C\C(=O)O)CC2)cc1	0.5%	1.5%	1.7%	-32.2%	0.2%
O=C(COC(=O)Cn1cnc2ccccc21)Nc1cc2c(cc1Cl)C(=O)c1ccccc1C2=O	3.16µM*	u	u	17.8µM*	2.82µM*

Screening data deposited in PubChem by National Center for Advancing Translational Sciences (NCATS).
